From PubChem BioAssay AID1851 (National Center for Advancing Translational Sciences (NCATS), 2009) come the findings set out here.

Among all 16,000 compounds or so, about 5,800 (36%) were called active. Roughly 23% stayed inconclusive and do not appear here. This is one part of the list. Unmarked numbers belong to inactive results. Calls follow the shape of the dose curve; as a rule, active = well fitted curve in the direction sought with a large enough effect; inconclusive = small, poorly fitted or top-dose-only effect, or effect the other way; inactive = no such curve, though single readings can be large or run the other way.
% is scaled to controls: 0 for no effect and ±100 for the full control effect.

The target in the test is Cytochrome P450 2C19 (Homo sapiens) (UniProt P33261). The test can be described thus: Cytochrome panel assay with activity outcomes. Particulars: recombinant CYP, pro-luciferin dealkylation, luminescence, p450-cyp2c19; series mostly up to 57.1 µM; activity, negative = inhibition: at the top concentration.
Sequence of Cytochrome P450 2C19 (Homo sapiens) (P33261 whole entry, looked up): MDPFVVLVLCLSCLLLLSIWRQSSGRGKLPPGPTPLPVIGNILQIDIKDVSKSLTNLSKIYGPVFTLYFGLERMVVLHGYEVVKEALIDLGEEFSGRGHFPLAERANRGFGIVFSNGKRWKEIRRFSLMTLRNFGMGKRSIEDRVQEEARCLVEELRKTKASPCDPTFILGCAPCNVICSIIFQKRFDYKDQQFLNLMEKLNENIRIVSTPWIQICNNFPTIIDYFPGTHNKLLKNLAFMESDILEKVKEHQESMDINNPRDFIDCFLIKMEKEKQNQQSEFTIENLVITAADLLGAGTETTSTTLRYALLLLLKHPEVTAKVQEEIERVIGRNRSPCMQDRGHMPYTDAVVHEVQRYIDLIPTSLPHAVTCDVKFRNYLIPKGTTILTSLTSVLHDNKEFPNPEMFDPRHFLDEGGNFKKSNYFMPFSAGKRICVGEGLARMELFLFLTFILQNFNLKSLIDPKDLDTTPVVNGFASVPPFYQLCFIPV
Take `CCCCNC(=O)Cc1coc2ccc3ccccc3c12`: the AC50 is 3.16 µM (active).
With `Cc1cnc(CNc2ncnc3ccc(-c4ccoc4)cc23)cn1`, the “activity, negative = inhibition” value was -4.33%.
On the same count and under the same terms, then `CC(=O)OC[C@@H]1O[C@@H](O/N=C2/C[C@@H](O)[C@@H](O)[C@@H]3[C@@H]4C(=O)N(c5cccc(Oc6ccccc6)c5)C(=O)[C@H]4CC[C@@H]23)[C@H](OC(C)=O)[C@H](OC(C)=O)[C@@H]1OC(C)=O`, with -22% [at 11.4 µM].
Turning to `Cc1cccc(NC(NC(=O)c2cccnc2)C(Cl)(Cl)Cl)c1` (configuration not stated), the AC50 was 2.82 µM (active).
With `COc1ccc(C(=O)N2CCC3(CC2)CN(Cc2ccc(C#N)cc2)C3)cc1`, the “activity, negative = inhibition” value was -27.6%.
`O=C1/C(=C/c2ccccc2)[C@@H](NC2CCCCC2)c2ccccc21`: the AC50 is 1.26 µM (active).
As to `CCN(C(=O)Cn1c(=O)oc2ccccc21)c1cccc(C(F)(F)F)c1`, the AC50 was 3.55 µM (active).
On to `COc1ccc(-c2cc(C(F)(F)F)nc(N3CCCCC3)n2)cc1OC`, for which the AC50 is 3.16 µM (active).
Take `O=C(CSc1nnnn1C1CCCC1)Nc1ccc(F)cc1`: the AC50 is 2 µM (active).
Take `CCNc1ncc2nc(-c3cccs3)c(=O)n(Cc3cccc(OC)c3)c2n1`: the “activity, negative = inhibition” value was -27.9%.
On to `CN(C)CCn1c(CO)nc2c1c(=O)n(C)c(=O)n2C`, for which the “activity, negative = inhibition” value is 29.8% [at 11.4 µM].
Still for that read-out and setting: next, `COCCNc1ncncc1-c1c(C)noc1C`: -39%.
On to `COc1cccc(-c2ccc3ncnc(NCc4cnc(C)cn4)c3c2)c1`, for which the AC50 was 15.8 µM (active).
As for `CCCc1cc2c(n1CCc1ccc(Cl)cc1)C(C)C1CN(C(=O)c3ccccc3)C(C)(C(=O)OC)C21` (configuration not stated), the AC50 was 6.31 µM (active).
Consider `O=S(=O)(Nc1ccc(Cc2ccncc2)cc1)c1cccs1`, for which the AC50 is 0.0224 µM (active).
Consider `O=C(O)c1cc(=O)c2ccc(Cl)cc2[nH]1`, for which the “activity, negative = inhibition” value was 14.6%.
Take `C[C@]1(C2CCCC2)Cc2cc(OCC(=O)O)c(Cl)c(Cl)c2C1=O`: the “activity, negative = inhibition” value was 42.7%.
For `COc1ccc2nc(C)cc(SCC(=O)NNC(=O)COc3ccc(C)cc3)c2c1`, the AC50 was 3.16 µM (active).
For the molecule `COc1ccc(Oc2ncc3nc(C)c(=O)n(-c4ccc(OC)cc4)c3n2)cc1`, the AC50 entry is “inactive”.
Turning to `O=C1/C(=C/c2cccnc2)SC(=S)N1Cc1ccco1`, the concentration at half-maximal activity (AC50) is 3.16 µM (active).
For `COCC(=O)N1CCC2(CC1)CCN(C(=O)NC(C)C)CC2`, the “activity, negative = inhibition” value is -30.3%.
Still for that read-out and setting: next, `COc1ccc(C(=O)N2CCC[C@@]3(CCN(C(=O)NC(C)C)C3)C2)cc1`: 13.2%.
As to `C=CC[C@@H]1C=C[C@H](ON=C(C)C)[C@H](CO)O1`, the activity, negative = inhibition is -4.34% [at 11.4 µM].
Take `CCOc1ccc(C(=O)CCC(=O)O)cc1`: the “activity, negative = inhibition” value was -28.2%.
Take `Cc1cccc(NC(=O)C23CCC(C)(C2Br)C3(C)C)c1` (configuration not stated): the AC50 was 4.47 µM (active).
With `CCOC(=O)C1CCCN(C(=O)c2sc3nc(-c4ccc(OC)cc4)cn3c2C)C1` (configuration not stated), the AC50 was 7.94 µM (active).
For `COc1cc(C=O)ccc1OCCOCCOc1ccccc1Cl`, the AC50 was 1.26 µM (active).
With `C[C@@H](C(=O)Nc1ccc2ccccc2c1)[C@@H]1C[C@@]1(C)[C@@H](NC(=O)c1cnccn1)c1ccccc1`, the “activity, negative = inhibition” value was -42.8%.
Regarding `CN1CCN(c2ncc3ncc(=O)n(C[C@H]4CCCO4)c3n2)CC1`, the “activity, negative = inhibition” value is -0.787%.
As to `CCOC(=O)N1CCN(C(=O)c2cnc3n(c2=O)CCS3)CC1`, the “activity, negative = inhibition” value is -14.5%.
As to `O=C1COc2ccccc2CN1`, the “activity, negative = inhibition” value was -13.1%.
With `CCOC(=O)CNc1c(-c2ccccc2)nc2ccc(Cl)cn12`, the AC50 is 5.01 µM (active).
Consider `CC(C)c1cccc2nc3c(c([Si](C)(C)C)c12)Cn1c-3cccc1=O`, for which the “activity, negative = inhibition” value is -80.6%.
Consider `O=C(Nc1nnc(C2CC2)s1)c1cc(S(=O)(=O)N2CCN(c3ccccc3)CC2)ccc1Cl`, for which the AC50 is 7.08 µM (active).
As to `OC(COCC1COc2ccccc2O1)CN1CCc2ccccc2C1` (configuration not stated), the AC50 was 5.01 µM (active).
With `CC1CCN(C(=O)c2ccc(COc3ccccc3Cl)o2)CC1`, the AC50 is 8.91 µM (active).
Turning to `CCCCCn1c(CN2CCN(c3cc(Cl)ccc3C)CC2)nc2c1c(=O)[nH]c(=O)n2C`, the AC50 was 3.55 µM (active).
In the case of `Cn1cccc1C(=O)N1CCC[C@@]2(CCN(c3ccccc3)C2)C1`, the AC50 is 5.01 µM (active).
Regarding `CCNc1ncc2nc(C)c(=O)n(C[C@H]3CCCO3)c2n1`, the “activity, negative = inhibition” value was 4.63%.
On to `CSc1ccc2nnc(-c3cccc(F)c3)n2n1`, for which the AC50 was 15.8 µM (active).
For `COC(=O)N1CCC2(CCN(Cc3nccs3)CC2)CC1`, the “activity, negative = inhibition” value was 12.1%.
For the molecule `Cc1ccc(CC(=O)N2CC(C)OC(C)C2)cc1` (configuration not stated), the AC50 is 8.91 µM (active).
`O=C(Cc1ccccc1)N/N=C\c1ccc(Br)o1`: the concentration at half-maximal activity (AC50) was 10 µM (active).
As for `Cc1nnc(-c2cnn(-c3ccccc3)c2N)n1Cc1ccccc1`, the “activity, negative = inhibition” value was -12.1%.
`N#Cc1cccc(-c2nccc(NCc3cccs3)n2)c1`: the AC50 is 3.98 µM (active).
Consider `CC(=O)Nc1ccc(N2CCCCC2)cc1`, for which the AC50 is 31.6 µM (active).
As for `COc1ccc(NC(=O)N2CCCC3(CCN(C(=O)c4cnccn4)CC3)C2)cc1`, the “activity, negative = inhibition” value was -10.3%.
On the same count and under the same terms, next, `COc1ccc(Oc2ncc3ncc(=O)n(CCc4ccccc4)c3n2)cc1`: -24.1%; `Cc1cccc(C(=O)NC(=S)N2CCN(C)CC2)c1`: 18.4%.
`O=C1Nc2ccc([N+](=O)[O-])cc2C1(O)N1CCCCCC1` (configuration not stated): the AC50 was 10 µM (active).
For the molecule `COc1ccccc1-c1nccc(NCc2cccnc2)n1`, the AC50 was 3.98 µM (active).
As to `CC(=O)N1CC2(CC2)CC1c1ccccc1` (configuration not stated), the “activity, negative = inhibition” value was 9.83%.
